Holding throughout (assay): NCI-60 one-dose screen, 48 h (100 = growth as untreated, 0 = no growth, -100 = all killed)
What all share (details): 10 µM unless noted

In experiment [1] the test system is T-47D breast.
For experiment [2], the system named is BT-549 breast.
Experiment [3] relates to MDA-MB-435 melanoma.
Experiment [4] concerns SW-620 colon.
Experiment [5] has as its system MCF7 breast.
For experiment [6], the system named is HCT-116 colon.
Experiment [7] relates to HCC-2998 colon.
Experiment [8] relates to KM12 colon.

The structures appear in SMILES notation. This is part of a sample that, as a whole, favours compounds with a hit. Of some 83,000 tested, about 20% had one in any assay.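 Activity criterion: percent growth below 10, measured after cells in 96-well plates were exposed to a single compound concentration for 48 hours.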 A number with no mark means an inactive call. Activity calls are given as the source filed them.

For the molecule `CSc1nc(C)c([N+](=O)[O-])c(N)n1`, the growth is 107% in experiment [1]; 98.9% in experiment [2]; 107% in experiment [3]; 104% in experiment [4]; 94.3% in experiment [5]; 91.1% in experiment [6]. The growth in experiment [7] was 114%; in experiment [8] it was 99.5%.

Consider `CCOC(=O)c1cnc2c(N=Nc3ccc(OC)cc3)c(N)nn2c1N`, for which the growth is 104% in experiment [1]; 120% in experiment [2]; 95% in experiment [3]; 101% in experiment [4]; 85.9% in experiment [5]; 101% in experiment [6]. Besides, the figures for the growth in experiment [7] and in experiment [8] were 106% and 99.6%, respectively.

Take `O=C(O)c1cn(C2CC2)c2cc(N3CCN(C(=O)Nc4nc(-c5ccc(Br)cc5)cs4)CC3)c(F)cc2c1=O`: the growth in experiment [1] was 27.3%; in experiment [2] it was 1.15% (active); in experiment [3], 9.05% (active); in experiment [4], 21.6%; in experiment [5], 5.12% (active); in experiment [6], 18.5%. For the same molecule, the growth in experiment [7] is 35.4%; in experiment [8] it was 11.1%.

For the molecule `COc1ccc(-c2nc(-c3cn(C)c4ncccc34)cs2)cc1`, the growth was -6.67% [100 µM] (active) in experiment [1]; -30.1% [100 µM] (active) in experiment [2]; -43.6% [100 µM] (active) in experiment [3]; 10.8% [100 µM] in experiment [4]; -17.8% [100 µM] (active) in experiment [5]; -75.3% [100 µM] (active) in experiment [6]. In addition, the growth is -9.69% [100 µM] (active) in experiment [7] and 3.74% [100 µM] (active) in experiment [8].

Take `N=C(N)c1ccc(-c2ccc(-c3ccccc3)s2)cc1`: the growth in experiment [1] is 44.5%; in experiment [2], 90.6%; in experiment [3], 12%; in experiment [4], -46.2% (active); in experiment [5], 13.8%; in experiment [6], -55.1% (active). In addition, the growth in experiment [7] is -27.7% (active); in experiment [8], -7.55% (active).

For the molecule `COc1ccc(-c2nc3c(N)c(CO)cnc3s2)cc1`, the growth in experiment [1] is 89.2%; in experiment [2], 104%; in experiment [3], 92.9%; in experiment [4], 94.1%; in experiment [5] it was 91%; in experiment [6], 101%. In addition, the growth in experiment [7] is 85.8%; in experiment [8], 88.4%.

`C/C(Cc1ccc(Cl)cc1)=C(\c1ccc(OCCCN(C)C)cc1)c1ccc(OC(=O)Cc2ccccc2)cc1`: the growth is 71.3% in experiment [1]; 117% in experiment [2]; 107% in experiment [3]; 108% in experiment [4]; 57.9% in experiment [5]; 104% in experiment [6]. Moreover, the growth in experiment [7] was 107%; in experiment [8], 94.7%.

As to `[2H]C([2H])([2H])Oc1ccc(F)cc1/C=C/C(=O)/C=C(O)/C=C/c1cc(F)ccc1OC([2H])([2H])[2H]`, the growth in experiment [1] is 73.5%; in experiment [2], 93.3%; in experiment [3], 84.5%; in experiment [4], 102%; in experiment [5] it was 70%; in experiment [6] it was 83.9%. Moreover, the growth was 105% in experiment [7] and 98.4% in experiment [8].

As for `O=C(N/N=C\c1cccc([N+](=O)[O-])c1)N/N=C/c1cccc([N+](=O)[O-])c1`, the growth is 97.2% in experiment [1]; 108% in experiment [2]; 108% in experiment [3]; 103% in experiment [4]; 66.5% in experiment [5]; 108% in experiment [6]. In addition, the growth is 109% in experiment [7] and 107% in experiment [8].

As for `COc1ccc(C(=O)Cn2c(C(=O)c3ccc(OC)cc3)nc3ccccc32)cc1`, the growth in experiment [1] is 29.9%; in experiment [2] it was 31%; in experiment [3], -50% (active); in experiment [4], 9.77% (active); in experiment [5], 16%; in experiment [6] it was 12.2%. For the same molecule, the results for the growth in experiment [7] and in experiment [8] were 21.5% and 24.8%, respectively.

On to `C=CN(C(=O)N1CCN(c2cc3c(cc2F)c(=O)c(C(=O)O)cn3C2CC2)CC1)c1nc(-c2ccc(OC)cc2)cs1`, for which the growth in experiment [1] is 44.1%; in experiment [2], 14.8%; in experiment [3], 19.7%; in experiment [4], 22.2%; in experiment [5], 8.52% (active); in experiment [6], 11.4%. Besides, the growth is 34.3% in experiment [7] and 21.4% in experiment [8].

As to `Cc1ccc(-c2nc(/C=C3/C(=O)Nc4ccc(F)cc43)c3ccccn23)cc1`, the growth in experiment [1] was 100%; in experiment [2], 111%; in experiment [3] it was 86.7%; in experiment [4] it was 44.3%; in experiment [5], 35.5%; in experiment [6] it was 55%. Besides, the growth in experiment [7] was 95%; in experiment [8], 81.7%.

For the molecule `Cc1c2cccnc2c(C)c2c1c1cc(CO)ccc1n2C`, the growth in experiment [1] was 17%; in experiment [2], 35%; in experiment [3], 22.6%; in experiment [4], 15.8%; in experiment [5], 6.87% (active); in experiment [6] it was 6.95% (active). The growth in experiment [7] is 34.7%; in experiment [8], 31.1%.

Turning to `COc1ccc(C(=O)c2cc3c(N)c(C(=O)Nc4ccccc4)sc3nc2C)cc1`, the growth in experiment [1] is 39%; in experiment [2], 60.6%; in experiment [3], -5.47% (active); in experiment [4], 28.2%; in experiment [5] it was 20.7%; in experiment [6] it was 13.4%. Also, the growth in experiment [7] was 19%; in experiment [8], 14.9%.

These data come from PubChem BioAssay (NCI).
